Laboratory results taken from ChEMBL document CHEMBL4513146, “CO-ADD screening of Karazin Kharkiv National University (Ukraine) compounds”.
Potency and affinity values are given separately.

Key:
Klebsiella pneumoniae = settings: Concentration 32 ug.mL-1;; ASSAY_TEST Inhibition of Bacterial Growth; detection method Absorption (OD600); MEDIA CAMHB; plate type 384well; NBS; CORNING #3640; time 18 hr
Candida albicans = settings: Concentration 32 ug.mL-1; ASSAY_TEST Inhibition of Fungal Growth; detection method Absorption (OD530)
Cryptococcus neoformans = settings: Concentration 32 ug.mL-1; ASSAY_TEST Inhibition of Fungal Growth; detection method Resazurin; Absorption (OD600-OD570); plate type 384well; NBS; CORNING #3640

Row | SMILES | Inhibition (Klebsiella pneumoniae) [%] | Inhibition (Candida albicans) [%] | Inhibition (Cryptococcus neoformans) [%]
1 | COc1ccc(NC(=O)CSc2nnc3c(=O)n(-c4ccccc4)ccn23)cc1OC | 12.94 | 3.46 | -16.1
2 | CCCc1nnc2c(=O)n(CC(=O)Nc3ccc(Br)cc3F)c3ccccc3n12 | -10.52 | 6.6 | -24.08
3 | CC(C)CCNC(=O)Cn1nc2n(CC(C)C)c(=O)c3sccc3n2c1=O | 9.99 | -0.63 | -16.87
4 | CCOc1ccc(-n2ccn3c(SCC(=O)Nc4cc(OC)cc(OC)c4)nnc3c2=O)cc1 | 3.96 | 2.98 | -7.81
5 | O=S(=O)(c1ccc2nncn2c1)N(Cc1cccc(Cl)c1)c1ccc2c(c1)OCO2 | 8.88 | 1.66 | -13.77
6 | COC(=O)c1ccc(NC(=O)Cn2nc3c4cc(-c5ccc(OC)cc5)nn4ccn3c2=O)cc1 | 9.58 | 0.9 | -33.46
7 | Cc1ccc(Cl)cc1NC(=O)CSc1nnc2n(CC3CCCO3)c(=O)c3sccc3n12 (stereo not given) | 10.58 | -1.49 | -15.54
8 | COc1ccc(NC(=O)c2ccc3nn(CC(=O)Nc4ccccc4C(F)(F)F)c(=O)n3c2)cc1 | 0.14 | 5.37 | -8.24
9 | Cc1ccc(Sc2ccc3nn(CC(=O)Nc4cccc(Cl)c4)c(=O)n3n2)cc1 | -1.6 | 23.7 | -8.64
10 | O=S(=O)(c1cccn2cnnc12)N(Cc1cccc(Cl)c1)c1cc(F)cc(F)c1 | 8.32 | 1.62 | -7.91
11 | Cc1ccc(NC(=O)Cn2nc3c(Oc4ccccc4)nccn3c2=O)c(Cl)c1 | -7.35 | -1.78 | -4
12 | CCC(C)NC(=O)Cn1nc2n(CCC(=O)NC3CCCCC3)c(=O)c3ccccc3n2c1=O (stereo not given) | -2.01 | 3.91 | -20.86
13 | Cc1nnc2c(=S)[nH]c3ccccc3n12 | 21.93 | -0.01 | -43.69
14 | COc1ccc(NC(=O)Cn2nc3c(SC4CCCCC4)nccn3c2=O)cc1Cl | -2.37 | 10.68 | -22.74
15 | Cc1nnc2ccc(S(=O)(=O)N(Cc3ccc(Cl)cc3)c3cccc(F)c3)cn12 | 9.13 | 3.61 | -11.42
16 | COc1ccc(NC(=O)Cn2nc3c4cc(-c5cc(C)ccc5C)nn4ccn3c2=O)c(OC)c1 | 9.51 | 3.64 | -9.3
17 | COc1cccc(-n2ccn3c(SCC(=O)c4c[nH]c5ccccc45)nnc3c2=O)c1 | 10.78 | 4.57 | -9.55
18 | Cc1cc2nn(CC(=O)Nc3ccc(F)c(F)c3)c(=O)n2c(Nc2ccc(C)c(F)c2)n1 | 13.08 | 3.82 | -7.92
19 | CCc1nnc2c(S(=O)(=O)N(Cc3cc(F)cc(F)c3)c3ccc(C)cc3)cccn12 | 20.07 | 3.29 | -8.74
20 | COc1cc(NC(=O)Cn2nc3c(N4CCCC4)nccn3c2=O)cc(OC)c1 | 0.81 | -1.46 | -4.76

Row | SMILES | Inhibition (Klebsiella pneumoniae) [%] | Inhibition (Candida albicans) [%] | Inhibition (Cryptococcus neoformans) [%]
21 | CCCn1c(=O)c2sccc2n2c(CCC(=O)NCCC34CC5CC(CC(C5)C3)C4)nnc12 | 9.89 | 5.72 | -25.69
22 | O=C(CSc1nnc2c(=O)n(Cc3ccc(F)cc3)ccn12)NC1CCCC1 | 8.75 | 5.19 | -22.84
23 | O=C(Cn1nc2ccc(SCc3ccc(Cl)cc3)nn2c1=O)Nc1ccc2c(c1)CCC2 | 12.2 | 7.4 | -25.38
24 | Cc1ccc(NC(=O)Cn2nc3c(SC4CCCCC4)nccn3c2=O)cc1 | 5.75 | -2.16 | -28.82
25 | Cc1cc2nn(CC(=O)Nc3cccc(C)c3C)c(=O)n2c(Nc2ccc(C)c(F)c2)n1 | 16.72 | 5.25 | -5.98
26 | COc1ccc(CNC(=O)CSc2nnc3c4cc(-c5ccc(C)cc5)nn4ccn23)cc1OC | 9.92 | -0.42 | -20.85
27 | Cc1oc(-c2ccccc2)nc1CSc1nc2ccccc2n2c(C(C)C)nnc12 | 2.59 | 6.41 | -7.85
28 | CCOc1ccccc1CNC(=O)CCc1nnc2ccc(-c3ccccc3)nn12 | 9.31 | 0.83 | -22.57
29 | COc1ccc(-c2cc3c4nnc(CCC(=O)N5CCN(c6ccccc6F)CC5)n4ccn3n2)cc1 | 15.22 | 2.19 | -8.32
30 | Cc1ccc(Sc2nccn3c(=O)n(CC(=O)Nc4ccc(Br)cc4)nc23)c(C)c1 | 5.96 | -1.11 | -6.8
31 | CCOC(=O)c1ccccc1NC(=O)Cn1nc2c(Oc3cccc(C)c3C)nccn2c1=O | 7.42 | 0.56 | -7.85
32 | Cc1ccc(-c2ccc3nnc(CCC(=O)NCc4ccc(C(F)(F)F)cc4)n3n2)cc1C | 11.76 | 2.25 | -1.58
33 | O=C(Cn1nc2ccc(SCc3ccc(Cl)cc3)nn2c1=O)Nc1ccc(F)c(F)c1 | 3.9 | 20.34 | -13.26
34 | COC(=O)c1ccc(CN(c2cccc(F)c2)S(=O)(=O)c2ccc3nncn3c2)o1 | 8.3 | 2.51 | -7.35
35 | O=C(Cn1nc2c(SC3CCCCC3)nccn2c1=O)Nc1ccccc1F | 4.58 | 0.33 | -26.33
36 | Cc1ccc(NC(=O)Cn2nc3c(N4CCCC(C)C4)nccn3c2=O)cc1C (stereo not given) | -5.74 | 1.72 | -9.99
37 | Cc1ccc(NC(=O)Cn2c(=O)c3nnc(C)n3c3ccccc32)cc1F | 7.95 | 2.03 | -16.64
38 | COc1ccc(NC(=O)c2ccc3nn(CC(=O)Nc4ccc(C)c(F)c4)c(=O)n3c2)cc1 | 0.39 | 10.47 | -14.12
39 | CCc1cccc(NC(=O)Cn2nc3c(SCc4ccc(Cl)cc4)nccn3c2=O)c1 | 7.77 | 22.52 | -20.82
40 | Cc1cccc(Oc2nc3ccccc3n3c(=O)n(CC(=O)NCc4ccco4)nc23)c1C | 3.72 | 36.74 | -27.2

Row | SMILES | Inhibition (Klebsiella pneumoniae) [%] | Inhibition (Candida albicans) [%] | Inhibition (Cryptococcus neoformans) [%]
41 | CCC(Sc1nnc2c(=O)n(-c3ccc(C)c(C)c3)ccn12)C(=O)Nc1ccccc1C (stereo not given) | 15.08 | 1 | -9.85
42 | N#CCSc1nnc2c(=O)n(-c3ccc(Br)cc3)ccn12 | 12.03 | 1.63 | -7.07
43 | Cc1nnc2c(=O)n(CC(=O)NC3CCCC3)c3ccccc3n12 | 6.01 | 0.18 | -17.78
44 | COc1ccc(-c2cc3c4nn(CC(=O)Nc5ccc(C)c(C)c5)c(=O)n4ccn3n2)cc1 | 5.79 | -0.09 | -15.38
45 | CCc1nnc2c(SCC(=O)Nc3ccc(C(C)=O)cc3)nc3ccccc3n12 | 9.87 | 2.43 | -19.53
46 | COc1ccc(NC(=O)Cn2nc3c(N4CCOCC4)nccn3c2=O)c(OC)c1 | 20.77 | 0.63 | -16.42
47 | O=c1c2nn(Cc3ccccc3Cl)c(=O)n2ccn1-c1ccccc1 | 1.78 | 1.76 | -8.76
48 | Cc1ccc(C)c(-c2cc3c4nnc(SCC(=O)Nc5cccc(Br)c5)n4ccn3n2)c1 | -2.64 | 49.44 | -19.95
49 | Cc1ccc(-c2cc3c4nn(CC(=O)N5CCN(c6ccccc6F)CC5)c(=O)n4ccn3n2)cc1C | 10.7 | 3.33 | -14.81
50 | CCCCn1c(=O)c2sccc2n2c(=O)n(CC(=O)N(C)c3ccccc3)nc12 | -1.65 | -0.48 | -15.83
51 | COc1cccc(-n2ccn3c(=O)n(Cc4ccc([N+](=O)[O-])cc4)nc3c2=O)c1 | 8.52 | 4.1 | -8.87
52 | CC(C)c1ccc(N(Cc2ccc(Cl)cc2)S(=O)(=O)c2cccn3cnnc23)cc1 | 9.01 | 2.08 | -6.18
53 | COc1ccc(NC(=O)c2ccc3nn(CC(=O)Nc4cccc(OC)c4)c(=O)n3c2)cc1 | 8.13 | 4.49 | -9.24
54 | Cc1ccc(-c2nc(CSc3nc4ccccc4n4c(C(C)C)nnc34)c(C)o2)cc1 | 3.51 | 2.71 | -13.81
55 | CSc1ccc(-c2noc(Cn3nc4ccc(-c5ccccc5)nn4c3=O)n2)cc1 | -3.08 | 17.1 | -6.64
56 | N#Cc1cccc(NC(=O)Cn2nc3c4cc(-c5ccc(Cl)cc5)nn4ccn3c2=O)c1 | 3.5 | 20.48 | -13.1
57 | COc1ccc(-c2cc3c4nnc(SCC(=O)Nc5cc(F)ccc5C)n4ccn3n2)cc1 | -19.37 | 1.81 | -16.34
58 | COC(=O)c1ccc(NC(=O)Cn2nc3c(Oc4ccccc4C)nccn3c2=O)cc1 | -1.16 | 1.31 | -4.07
59 | CCc1ccccc1Sc1nccn2c(=O)n(CC(=O)Nc3cc(Cl)c(OC)cc3OC)nc12 | -2.45 | 17.44 | -4.37
60 | Cc1ccccc1CSc1nnc2c(=O)n(-c3ccc(Br)cc3)ccn12 | 3.65 | 15.24 | -9.13
